Rows were chosen to be rich in hits. Some 14% of all compounds tested hit in one or more screens of this group.
USP30 block = human USP30 deubiquitinase inhibition; purified USP30, Ub-rhodamine cleavage fluorescence; AID 1645860; actives 5.3% (n = 47,000); Q70CQ3; inhibition, % at 25 µM
USP17 block = inhibitors of human USP17 deubiquitinase | A8MUK1 | purified USP17, Ub-rhodamine cleavage fluorescence, 3 h | inhibition, % at 50 µM | actives 6.5% (n = 47,000) | AID 1645855
USP8 inh = inhibitors of human USP8 deubiquitinase; P40818; purified USP8, Ub-rhodamine cleavage fluorescence, 30 min; inhibition, % at 20 µM; actives 4.2% (n = 47,000); AID 1645853
USP10 block = inhibitors of human USP10 deubiquitinase | Q14694 | purified USP10, Ub-rhodamine fluorescence, 60 min | inhibition, % at 20 µM | actives 1.1% (n = 47,000)
USP28 block = blocks human USP28 ubiquitin-rhodamine cleavage; purified USP28, Ub-rhodamine cleavage fluorescence, 30 min; inhibition, % at 25 µM; actives 3% (n = 47,000); AID 1645857
Target sequence (Q96RU2 whole entry, looked up): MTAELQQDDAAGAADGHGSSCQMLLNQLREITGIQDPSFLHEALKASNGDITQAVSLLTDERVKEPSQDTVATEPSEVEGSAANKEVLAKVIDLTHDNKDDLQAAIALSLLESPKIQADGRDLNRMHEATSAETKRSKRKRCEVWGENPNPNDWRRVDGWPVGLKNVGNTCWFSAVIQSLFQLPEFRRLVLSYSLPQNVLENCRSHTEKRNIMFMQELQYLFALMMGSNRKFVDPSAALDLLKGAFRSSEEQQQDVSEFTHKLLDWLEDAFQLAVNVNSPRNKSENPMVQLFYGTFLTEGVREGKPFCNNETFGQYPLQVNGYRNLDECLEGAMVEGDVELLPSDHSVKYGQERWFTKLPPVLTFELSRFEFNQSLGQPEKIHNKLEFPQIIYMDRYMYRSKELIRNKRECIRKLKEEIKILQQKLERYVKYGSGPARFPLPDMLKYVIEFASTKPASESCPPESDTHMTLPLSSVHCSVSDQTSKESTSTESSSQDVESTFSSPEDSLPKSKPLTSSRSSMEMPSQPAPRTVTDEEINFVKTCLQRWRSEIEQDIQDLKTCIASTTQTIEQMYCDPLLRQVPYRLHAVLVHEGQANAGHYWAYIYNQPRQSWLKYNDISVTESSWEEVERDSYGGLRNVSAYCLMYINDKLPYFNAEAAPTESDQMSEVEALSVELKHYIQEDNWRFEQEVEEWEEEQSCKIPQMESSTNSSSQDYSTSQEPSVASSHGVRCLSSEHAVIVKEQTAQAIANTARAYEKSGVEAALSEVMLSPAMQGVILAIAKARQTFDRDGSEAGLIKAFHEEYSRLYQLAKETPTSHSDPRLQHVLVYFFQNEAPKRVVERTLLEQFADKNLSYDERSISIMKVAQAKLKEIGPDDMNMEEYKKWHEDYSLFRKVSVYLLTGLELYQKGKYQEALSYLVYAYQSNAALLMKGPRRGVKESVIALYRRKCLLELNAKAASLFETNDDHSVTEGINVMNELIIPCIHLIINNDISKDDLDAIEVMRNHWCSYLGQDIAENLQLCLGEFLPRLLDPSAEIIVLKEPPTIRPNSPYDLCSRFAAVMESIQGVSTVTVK
* = called active by the depositor; i = inactive. No stated cut-off is given here; in the data, active means inhibition above about 30%; inactive means the rest.

SMILES | USP30 block | USP17 block | USP8 inh | USP10 block | USP28 block
COC1=C2C[C@@H](C)C[C@H](OC)[C@H](O)[C@@H](C)/C=C(\C)[C@H](OC(N)=O)[C@@H](OC)/C=C\C=C(/C)C(=O)NC(=CC1=O)C2=O | -5 | -2 | -4 | -7 | 6
Cn1c2ccccc2c2ncn(Cc3ccc(F)cc3)c(=O)c21 | 34* | 71* | -1 | 7 | 32*
CCCN1CCN(c2ncc3c(n2)CCN(Cc2ccccn2)C3)CC1 | -102 | -46 | -82 | -6 | -35
COc1ccc(C(=O)Nc2ccccc2Cc2ccccc2)c(OC)c1 | 27 | 23 | 19 | 11 | 19
Fc1ccc(Nc2nc(Nc3cccc(F)c3)nc3nccnc23)cc1 | 61* | 7 | 12 | -4 | -173
CCn1c(CSc2nc3ccccc3[nH]2)nc2cc(C(=O)O)ccc21 | 6 | -1 | 5 | 0 | 5
O=C(Nc1ccc2c(c1)OCO2)N1CCCCCC1c1cccs1 (centres undefined) | 1 | -7 | -1 | -1 | -1
O=C(CCCn1c(=O)[nH]c2ccccc2c1=O)N1CCC(O)(c2ccc(Cl)cc2)CC1 | 0 | -5 | -10 | -4 | -2
COCCn1c(=O)[nH]c2cc(C(=O)N3CCC(C(N)=O)CC3)ccc2c1=O | 17 | 10 | -27 | 0 | 5
CC1(C(=O)NC2CCCC2)CCC(=O)N1Cc1cccc(Cl)c1 (centres undefined) | -11 | -2 | 0 | 0 | -13
COc1cc(OC)cc(C(=O)N2CCC(C(=O)Nc3ccc4c(c3)OCCO4)CC2)c1 | -26 | -13 | 0 | -1 | 49*
O=C(O)c1ccccc1-c1ccccc1C(=O)N1CCOCC1 | 5 | 3 | 3 | 1 | 0
COc1ccc(-c2cc3c(=O)n(CC(=O)NCc4ccccc4)ncn3n2)cc1 | 43* | 25 | -31 | 22 | 15
COc1ccc(NC(=O)CSc2oc(-c3ccc(C)cc3)nc2S(=O)(=O)c2ccc(Br)cc2)c(OC)c1 | 16 | 59* | 13 | 2 | 10
Cc1cccc(NC(=O)Cn2cc(-c3nc(C)no3)ccc2=O)c1 | 17 | 20 | 18 | 1 | 17
O=C(Nc1ccc(Cl)cc1)C1CCCN(c2ncccn2)C1 (centres undefined) | 15 | 10 | 33* | -1 | 10
COc1ccccc1CNC(=O)C1CCCN(c2nc3ccsc3c(=O)s2)C1 (centres undefined) | 20 | 57* | 1 | 3 | 6
C=C1CCC[C@]2(C)C[C@H]3OC(=O)C(CN4CCCCC4C)[C@H]3CC12 (some centres undefined) | 43* | 0 | -14 | -1 | -9
CCNC(=O)N1CCC2(C1)c1ccccc1S(=O)(=O)N2Cc1ccc(OC)cc1 (centres undefined) | -8 | -2 | 4 | 0 | -16
CNC(=O)c1cc2nc(N(C)C)n(-c3ccccc3)c2s1 | -6 | 54* | 77* | -3 | 19
COc1ccccc1N1CCN(CC(=O)N2c3ccccc3CCc3ccccc32)CC1 | 10 | -3 | -1 | 0 | 0
O=C(OCC(=O)N1CCC(Cc2ccccc2)CC1)c1ccc(N2CCCC2=O)cc1 | 9 | 4 | -1 | -6 | 43*
Cc1ccc(C2CC(=O)Nc3c2c(C)nn3-c2ccc3nnc(C)n3n2)cc1 (centres undefined) | 35* | 4 | 4 | 0 | 21
CCn1ccc2c(cc(C(=O)Nc3cccc(C)c3C)n2C)c1=O | -6 | -16 | -8 | 0 | 31*
O=C1CC(c2ccc(Cl)cc2)c2c(nc(-c3ccccc3)[nH]c2=O)N1 (centres undefined) | -2 | 6 | 61* | 12 | -7
SMILES | USP30 block | USP17 block | USP8 inh | USP10 block | USP28 block
COc1ccc(S(=O)(=O)NCc2nnnn2-c2ccc(C)cc2)cc1C | 19 | 9 | 25 | 3 | 14
O=S1(=O)CCN(Cc2c(F)cccc2F)c2c(F)nc(N3CCOCC3)c(F)c21 | 3 | 67* | 93* | 6 | 1
CCOC(=O)c1noc2nc(C)nc(NCC3CCN(Cc4cc(C)ccc4C)CC3)c12 | -10 | -13 | 0 | -3 | -8
COc1ccccc1CNC(=O)c1oc(=O)c2ccccc2c1-c1ccc(C)cc1 | 40* | 21 | 10 | 13 | 25
O=c1c2cc(F)ccc2ncn1C1CCN(S(=O)(=O)c2ccccc2)CC1 | 0 | 1 | 6 | 2 | -1
O=C1CC(C(=O)Nc2ccccc2F)n2ncc(-c3ccccc3)c2N1 (centres undefined) | 8 | 44* | 23 | 5 | 18
Cc1nnc(NCc2cccnc2)c2c1nnn2Cc1ccc(F)cc1 | 6 | 11 | -11 | -4 | 34*
O=C(Cn1cnc2sc3c(c2c1=O)CCC3)N1CCc2ccccc21 | -30 | 16 | 48* | 0 | -37
CCOC(=O)C1CCN(C(=O)CCC(=O)Nc2ccc(Oc3ccccc3)cc2)CC1 | 34* | 21 | 14 | 0 | 8
O=C(c1ccc(COc2cccc3ccccc23)o1)N1CCC(Cc2ccccc2)CC1 | -83 | 68* | -11 | 2 | 0
CCc1noc(-c2cc(=O)n(CC(=O)Nc3ccccc3)c3ccccc23)n1 | 2 | -7 | 5 | 12 | -4
O=C(Cn1cc(-c2ccccc2)oc1=O)NCc1ccc(Cl)cc1 | 35* | 41* | 31* | -2 | 27
Cc1ccc2nc3c(cc2c1)CCN3S(=O)(=O)c1ccccc1 | -5 | 12 | 5 | 9 | -2
Cc1cccc(CCNC(=O)c2ccc(CNS(=O)(=O)c3ccc(F)cc3)cc2)c1 | 34* | -6 | -6 | 3 | 2
CCCCC(=O)O[C@H]1CC(C)=C2C(=O)C=C(C)[C@@H]2[C@H]2OC(=O)[C@@H](C)[C@@H]21 | 0 | 12 | 6 | 1 | 6
CCn1c(Cc2ccccc2)nnc1SCC(=O)Nc1cc(Cl)ccc1O | -13 | 4 | 2 | 7 | 9
O=C1CC(C(=O)Nc2ccc(Cl)cc2Cl)n2ncc(-c3ccccc3)c2N1 (centres undefined) | -10 | -7 | -35 | 16 | -10
O=C(NCc1ccc2c(c1)OCO2)c1ccccc1OCc1ccc(F)cc1 | 31* | 33* | 16 | 14 | 17
COc1ccc(CNC(=O)CN2CCN(Cc3ccccc3C)C2=O)cc1 | 27 | 7 | 22 | -1 | 15
COc1c(C)cnc2c1c(=O)n(CC(=O)NCc1ccc3c(c1)OCO3)c(=O)n2C | 36* | 22 | 13 | -1 | 5
Cn1c(=O)c2c(C(=O)N3CCN(c4ccccc4)CC3)cc(=O)n(C)c2n(C)c1=O | -36 | -22 | -34 | -3 | -23

Compound activity (PubChem)
